Laboratory results reported in PubChem BioAssay AID1159580 (chemical genetic matrix, 2015).
Values joined by “and” are separate entries in the source; they are usually repeats but may differ in a detail not shown here. Identical values can stand only once. Screen size: about 5,500 compounds; about 2,000 (36%) were called active. About 18% were inconclusive and are not listed. No stated cut-off is given here; in the data, active means normalized growth mostly below about 0.91 (no sharp cut-off); inconclusive means no clear call, values can overlap the other calls; inactive means mostly above about 0.92. The list shows a part of the results.

Assay: chemical genetic growth profiling, strain panel (AID 1159580);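 further: tested at 20 µM; growth read once vehicle control cultures reached saturation at 30 °C; 1 = growth at the plate median or of vehicle wells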
Details: S. cerevisiae deletion strains, growth OD

Measured: normalized growth

CCN(Cc1ccncc1)C(=O)C(CO)c1ccccc1 (stereo unspecified)
inactive: locus YAL013W, strain DEP1, stronger effect = lower value 0.993 and 0.979 | locus YAL021C, strain ccr4, stronger effect = lower value 1.04 | locus YAL026C, strain drs2, stronger effect = lower value 1.03 | locus YAL030W, strain snc1, stronger effect = lower value 1.02 | locus YAL040C, strain CLN3, stronger effect = lower value 0.996 | locus YBL061C, strain skt5, stronger effect = lower value 1.02 | locus YBR009C, strain hhf1, stronger effect = lower value 1.03 | locus YBR021W, strain FUR4, stronger effect = lower value 1.01 | locus YBR023C, strain chs3, stronger effect = lower value 1.03 | locus YBR171W, strain sec66, stronger effect = lower value 1.04 | locus YBR229C, strain ROT2, stronger effect = lower value 0.996 | locus YBR231C, strain swc5, stronger effect = lower value 1.03 | locus YBR279W, strain paf1, stronger effect = lower value 1.01 | locus YCL011C, strain gbp2, stronger effect = lower value 1.02 | locus YCL016C, strain dcc1, stronger effect = lower value 1.03 | locus YCL029C, strain bik1, stronger effect = lower value 0.973 | locus YCL061C, strain MRC1 (second series), stronger effect = lower value 1.01 | locus YCL061C, strain MRC1, stronger effect = lower value 1.03 | locus YCL069W, strain vba3, stronger effect = lower value 1.03 | locus YCR088W, strain abp1, stronger effect = lower value 1.02 | locus YDL005C, strain med2, stronger effect = lower value 1.04 | locus YDL035C, strain GPR1, stronger effect = lower value 1 | locus YDL040C, strain nat1, stronger effect = lower value 1.02 | locus YDL074C, strain BRE1, stronger effect = lower value 0.989 | locus YDL101C, strain DUN1, stronger effect = lower value 0.987 | locus YDL134C, strain PPH21, stronger effect = lower value 0.999 | locus YDL185W, strain tfp1, stronger effect = lower value 0.964 | locus YDL192W, strain arf1, stronger effect = lower value 0.976 | locus YDR001C, strain nth1, stronger effect = lower value 1.02 | locus YDR069C, strain doa4, stronger effect = lower value 1.04 | locus YDR101C, strain arx1, stronger effect = lower value 0.985 | locus YDR137W, strain rgp1, stronger effect = lower value 1.07 | locus YDR150W, strain NUM1, stronger effect = lower value 0.994 | locus YDR159W, strain sac3, stronger effect = lower value 1.03 | locus YDR162C, strain NBP2, stronger effect = lower value 0.985 | locus YDR195W, strain ref2 1.02 | locus YDR297W, strain sur2, stronger effect = lower value 1.02 | locus YDR318W, strain mcm21, stronger effect = lower value 0.989 | locus YDR334W, strain swr1, stronger effect = lower value 1.03 | locus YDR335W, strain msn5, stronger effect = lower value 1.04 | locus YDR363W, strain ESC2, stronger effect = lower value 0.991 | locus YDR388W, stronger effect = lower value 0.993 | locus YDR392W, strain spt3, stronger effect = lower value 0.987 | locus YDR502C, strain sam2, stronger effect = lower value 1.01 | locus YEL003W, strain gim4, stronger effect = lower value 1.01 | locus YEL037C, strain rad23, stronger effect = lower value 1.02 | locus YEL061C, strain CIN8 (second series), stronger effect = lower value 1.03 | locus YEL061C, strain CIN8, stronger effect = lower value 0.995 | locus YER002W, strain NOP16, stronger effect = lower value 0.994 | locus YER015W, strain faa2, stronger effect = lower value 1.01 | locus YER016W, strain bim1, stronger effect = lower value 1.03 | locus YER110C, stronger effect = lower value 0.988 | locus YER111C, strain swi4, stronger effect = lower value 1.03 | locus YER155C, strain BEM2 (second series), stronger effect = lower value 1.03 | locus YER155C, strain BEM2, stronger effect = lower value 0.994 | locus YER167W, strain BCK2, stronger effect = lower value 0.989 | locus YFR010W, strain ubp6, stronger effect = lower value 1.02 | locus YGL078C, strain dbp3, stronger effect = lower value 1 | locus YGL086W, strain mad1, stronger effect = lower value 1 | locus YGL167C, strain pmr1, stronger effect = lower value 1.02 | locus YGL173C, strain kem1, stronger effect = lower value 1.04 | locus YGL227W, strain vid30, stronger effect = lower value 1.04 | locus YGL240W, strain doc1, stronger effect = lower value 1.03 | locus YGL248W, strain PDE1, stronger effect = lower value 1 | locus YGL253W, strain hxk2, stronger effect = lower value 1.02 | locus YGR078C, strain PAC10, stronger effect = lower value 0.989 | locus YGR135W, strain pre9, stronger effect = lower value 0.994 | locus YGR229C, strain SMI1, stronger effect = lower value 0.997 | locus YGR252W, strain gcn5, stronger effect = lower value 1.11 | locus YHR013C, strain ard1, stronger effect = lower value 1.05 | locus YHR027C, strain rpn1, stronger effect = lower value 1.05 | locus YHR030C, strain SLT2, stronger effect = lower value 0.981 and 1 | locus YHR079C, strain IRE1 (second series), stronger effect = lower value 0.984 | locus YHR079C, strain IRE1, stronger effect = lower value 0.989 | locus YHR094C, strain hxt1, stronger effect = lower value 0.977 | locus YHR129C, strain ARP1, stronger effect = lower value 0.993 | locus YHR142W, strain chs7, stronger effect = lower value 1.02 | locus YHR200W, strain rpn10, stronger effect = lower value 0.992 | locus YIL066C, strain RNR3, stronger effect = lower value 0.997 | locus YIL073C, strain SPO22, stronger effect = lower value 0.926 | locus YIL125W, strain kgd1, stronger effect = lower value 0.984 | locus YIR030C, strain dcg1, stronger effect = lower value 1 | locus YJL092W, strain hpr5, stronger effect = lower value 1.02 | locus YJL095W, strain BCK1 (second series), stronger effect = lower value 1.01 | locus YJL095W, strain BCK1, stronger effect = lower value 0.972 and 1.01 | locus YJL115W, strain asf1, stronger effect = lower value 1.04 | locus YJL129C, strain trk1, stronger effect = lower value 1.04 | locus YJL134W, strain LCB3, stronger effect = lower value 0.995 | locus YJL154C, strain vps35, stronger effect = lower value 1.02 | locus YJL164C, strain tpk1, stronger effect = lower value 1.02 | locus YJL166W, strain qcr8, stronger effect = lower value 1.02 | locus YJL168C, strain set2, stronger effect = lower value 0.983 | locus YJL187C, strain SWE1 (second series), stronger effect = lower value 0.979 | locus YJL187C, strain SWE1, stronger effect = lower value 1.02 | locus YJR043C, strain POL32, stronger effect = lower value 0.988 | locus YJR066W, strain TOR1, stronger effect = lower value 0.95
